# Measured values published in PubChem BioAssay (NCI).
# About 79,000 compounds went through this panel and 15% of them were active in at least one assay; those are over-represented in the sample as a whole. Calls of active or inactive are those of the source. Rule as the data show it: active = growth inhibition above about 70%; inactive = the rest.
# Test: NCI Yeast Anticancer Drug Screen. Data for the cln2 rad14 strain (AID 165);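 also: 0% = growth equal to vehicle treated cultures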
# Conditions: S. cerevisiae cln2 rad14 strain, at 5.0 µM (retest, dose inferred, filed as 0.5), hits give high values
# In short: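 cln2 rad14 yeast strain; compound exposure; growth inhibition read vs vehicle controls.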
row,Structure (SMILES),growth inhibition
1,N#C/C(=N\O)C(N)=O,-1% (inactive)
2,COc1ccc(C(N)=O)cc1,-3% (inactive)
3,CC1=C(/C=C/C(C)=C/C(=O)O)C(C)(C)CCC1,3% (inactive)
4,CC(=O)Oc1c(Br)cc(Br)cc1C(OC(C)=O)OC(C)=O,3% (inactive)
5,CCCCCCN(CCCCCC)CCCCCCCCCCCO,12% (inactive)
6,COc1cccc(NC(=O)c2c(SC)n[nH]c2N)c1,30% (inactive)
7,O=C(O)/C=C\C(=O)NNc1ccccc1,10% (inactive)
8,Oc1ccc(Cc2cccc(Cl)c2)c(O)c1,4% (inactive)
9,C=COC(=O)c1ccccc1C(=O)OCCCC,7% (inactive)
10,O=C(O)c1ccc(-c2ccccc2)cc1,-1% (inactive)
11,N#CC(c1ccccc1)C(c1ccccc1)c1ccccc1 (stereo not drawn),20% (inactive)
12,CC(C)(C)c1cc([N+](=O)[O-])c(O)c([N+](=O)[O-])c1,22% (inactive)
13,CSC(SC)=C(C#N)C(=O)Nc1cccc(Cl)c1,39% (inactive)
14,CCOC(=O)C(NC(C)=O)C(=O)c1ccccc1 (stereo not drawn),11% (inactive)
15,O=[N+]([O-])/C=C/c1cccs1,16% (inactive)
16,C/C(=N\Nc1ccc(Cl)cc1)C(=O)O,8% (inactive)
17,CC(=O)Nc1ccc(/C=N/NC(=S)NCC(C)C)cc1,11% (inactive)
18,CCCCN(CCCC)C(=O)C(C)OC(C)=O (stereo not drawn),10% (inactive)
19,C=CCCCCCCCCC(=O)NN,-8% (inactive)
20,C1CCC(CCCc2nn[nH]n2)CC1,1% (inactive)

row,Structure (SMILES),growth inhibition
1,CSS(C)(=O)=O,-4% (inactive)
2,Clc1ccc(-n2ncc3c(Cl)nc(Cl)nc32)cc1,97% (active)
3,C(CCc1nn[nH]n1)CCC1CCCCC1,19% (inactive)
4,Oc1ccc(/C=C/c2ccc(Cl)cc2)cc1,7% (inactive)
5,Cc1ccc2[nH]cc(CC(=O)O)c2c1,42% (inactive)
6,CN(C)c1cc(N)c(Cc2c(N)cc(N(C)C)cc2Cl)c(Cl)c1,8% (inactive)
7,O=C1c2ccccc2-c2ccc(O)cc21,10% (inactive)
8,CC(=O)Oc1ccc(OC(C)=O)c2c1CC=CC2,0% (inactive)
9,O=c1c2ccccc2ncn1O,10% (inactive)
10,CC(C)(C)C(=O)CC(c1ccccc1)c1ccccc1,12% (inactive)
11,Cc1cccc(N=NC(C#N)C#N)c1,-7% (inactive)
12,CC(=O)Nc1nc(-c2ccccc2)cs1,7% (inactive)
13,CC(C)c1cc([N+](=O)[O-])c(O)c([N+](=O)[O-])c1,18% (inactive)
14,CC(C)NC(=O)C(C)O (stereo not drawn),2% (inactive)
15,CN(C)CNC(=S)S,97% (active)
16,CCCCNC(=O)C(C)O (stereo not drawn),5% (inactive)
17,COc1cccc(NC(=O)c2c(SC)c(C#N)c(=O)n(N)c2N)c1,7% (inactive)
18,COc1ccc(/C(C#N)=C/c2cccc(N)c2)cc1,2% (inactive)
19,CCCCC(CC)CNC(=O)CI (stereo not drawn),9% (inactive)

# Same assay, conditions: S. cerevisiae cln2 rad14 strain, at 50.0 µM (retest, dose inferred, filed as 5.0), hits give high values
row,Structure (SMILES),growth inhibition
1,N#C/C(=N\O)C(N)=O,75% (active)
2,COc1ccc(C(N)=O)cc1,-11% (inactive)
3,CC1=C(/C=C/C(C)=C/C(=O)O)C(C)(C)CCC1,43% (inactive)
4,CC(=O)Oc1c(Br)cc(Br)cc1C(OC(C)=O)OC(C)=O,52% (inactive)
5,CCCCCCN(CCCCCC)CCCCCCCCCCCO,98% (active)
6,COc1cccc(NC(=O)c2c(SC)n[nH]c2N)c1,75% (active)
7,O=C(O)/C=C\C(=O)NNc1ccccc1,82% (active)
8,Oc1ccc(Cc2cccc(Cl)c2)c(O)c1,98% (active)
9,C=COC(=O)c1ccccc1C(=O)OCCCC,-6% (inactive)
10,O=C(O)c1ccc(-c2ccccc2)cc1,39% (inactive)
11,N#CC(c1ccccc1)C(c1ccccc1)c1ccccc1 (stereo not drawn),55% (inactive)
12,CC(C)(C)c1cc([N+](=O)[O-])c(O)c([N+](=O)[O-])c1,46% (inactive)
13,CSC(SC)=C(C#N)C(=O)Nc1cccc(Cl)c1,98% (active)
14,CCOC(=O)C(NC(C)=O)C(=O)c1ccccc1 (stereo not drawn),-4% (inactive)
15,O=[N+]([O-])/C=C/c1cccs1,99% (active)
16,C/C(=N\Nc1ccc(Cl)cc1)C(=O)O,98% (active)
17,CC(=O)Nc1ccc(/C=N/NC(=S)NCC(C)C)cc1,-8% (inactive)
18,CCCCN(CCCC)C(=O)C(C)OC(C)=O (stereo not drawn),1% (inactive)
19,C=CCCCCCCCCC(=O)NN,81% (active)
20,C1CCC(CCCc2nn[nH]n2)CC1,44% (inactive)

row,Structure (SMILES),growth inhibition
1,CSS(C)(=O)=O,98% (active)
2,Clc1ccc(-n2ncc3c(Cl)nc(Cl)nc32)cc1,98% (active)
3,C(CCc1nn[nH]n1)CCC1CCCCC1,97% (active)
4,Oc1ccc(/C=C/c2ccc(Cl)cc2)cc1,97% (active)
5,Cc1ccc2[nH]cc(CC(=O)O)c2c1,99% (active)
6,CN(C)c1cc(N)c(Cc2c(N)cc(N(C)C)cc2Cl)c(Cl)c1,96% (active)
7,O=C1c2ccccc2-c2ccc(O)cc21,69% (inactive)
8,CC(=O)Oc1ccc(OC(C)=O)c2c1CC=CC2,11% (inactive)
9,O=c1c2ccccc2ncn1O,21% (inactive)
10,CC(C)(C)C(=O)CC(c1ccccc1)c1ccccc1,0% (inactive)
11,Cc1cccc(N=NC(C#N)C#N)c1,86% (active)
12,CC(=O)Nc1nc(-c2ccccc2)cs1,-5% (inactive)
13,CC(C)c1cc([N+](=O)[O-])c(O)c([N+](=O)[O-])c1,76% (active)
14,CC(C)NC(=O)C(C)O (stereo not drawn),3% (inactive)
15,CN(C)CNC(=S)S,51% (inactive)
16,CCCCNC(=O)C(C)O (stereo not drawn),0% (inactive)
17,COc1cccc(NC(=O)c2c(SC)c(C#N)c(=O)n(N)c2N)c1,98% (active)
18,COc1ccc(/C(C#N)=C/c2cccc(N)c2)cc1,2% (inactive)
19,CCCCC(CC)CNC(=O)CI (stereo not drawn),6% (inactive)
